# Bioassay records deposited in PubChem by several laboratories.
# Rv3671c protease: Rv3671c serine protease inhibitors, primary screen, biochemical, fluorescence polarization, M. tuberculosis H37Rv; P9WHR9; inhibition, % at 5.96 µM; 320,000 compounds, 0.048% hits; in the data active means inhibition above about 38%;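 further: extracellular domain of Rv3671c used as enzyme; 0% = enzyme with DMSO and 100% = no enzyme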
# Target sequence (P9WHR9 whole entry, looked up, the tested form may be a part): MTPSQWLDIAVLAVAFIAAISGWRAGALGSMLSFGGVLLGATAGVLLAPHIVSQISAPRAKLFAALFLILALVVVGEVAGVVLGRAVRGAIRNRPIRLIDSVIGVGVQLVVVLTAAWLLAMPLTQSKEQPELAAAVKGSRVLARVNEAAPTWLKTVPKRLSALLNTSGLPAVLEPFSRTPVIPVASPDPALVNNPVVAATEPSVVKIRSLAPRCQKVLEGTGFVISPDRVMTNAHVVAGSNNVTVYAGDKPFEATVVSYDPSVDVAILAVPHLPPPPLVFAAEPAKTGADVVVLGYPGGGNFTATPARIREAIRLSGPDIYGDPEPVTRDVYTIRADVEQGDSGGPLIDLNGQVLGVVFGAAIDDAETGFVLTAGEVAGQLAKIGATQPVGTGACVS
# UGM FP inh: M. tuberculosis UGM enzyme inhibitors, primary screen, biochemical, fluorescence polarization, single point; AID 504406, 2011; 320,000 compounds, 0.06% hits; inhibition, % at 10 µM; purified UGM, fluorescence polarization probe displacement; in the data active means inhibition above about 10%, passing the limit was not always enough; inconclusive means no clear call, values can overlap the other calls
# FadD28 binding: inhibitors of FadD28 bisubstrate probe binding, primary screen, biochemical, fluorescence polarization, single point; Mycobacterium tuberculosis FadD28 fatty-acid-AMP ligase; inhibition, % at 12.5 µM; 360,000 compounds, 0.22% hits; in the data active means inhibition above about 8.5%, passing the limit was not always enough; inconclusive means no clear call, values can overlap the other calls
# Mtb betalactam: beta-lactam sensitization of Mtb H37Rv, H37Rv | M. tuberculosis H37Rv growth with meropenem, percent inhibition | 330,000 compounds, 0.27% hits | AID 434955, 2010 | inhibition, % at 25 µM; call rule not given here;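 further: growth measured after seven days incubation then overnight dye step; 0% = bacteria only wells and 100% = bacteria with antibiotic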
# Yp Topo-I inh: Yersinia pestis topoisomerase I inhibitors, primary screen, biochemical, cleavage product accumulation, plate reader, single point; DNA topoisomerase I (Yersinia pestis CO92); Y. pestis Topo-I cleavage product accumulation; activity, % at 10 µM; 360,000 compounds, 0.064% hits; in the data active means activity above about 50%, passing the limit was not always enough; inconclusive means no clear call, values can overlap the other calls
# PfHsp40 rescue: rescue of yeast from PfHsp40 toxicity, primary screen, S. cerevisiae, ATP luminescence; S. cerevisiae expressing PfHsp40, growth rescue; growth rescue, % at 12.5 µM; 340,000 compounds, 0.68% hits; AID 504582, 2011; in the data active means growth rescue above about 28%, passing the limit was not always enough; inconclusive means no clear call, values can overlap the other calls;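 further: yeast W303a lacking pdr1 and pdr3 grown in galactose medium; growth measured after three days at 30 °C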
# * hit, by the source's call; u = inconclusive; x = not tested or not shown. Sampled rows, rich in hits. Any-hit rate of the full collection: about 0.98%.
SMILES,Rv3671c protease,UGM FP inh,FadD28 binding,Mtb betalactam,Yp Topo-I inh,PfHsp40 rescue
COc1ccc(CNC(=O)CN(C)S(=O)(=O)c2ccc(Cl)cc2)cc1,-2,-1,-3,0,6,1
COc1ccc(C(C)(O)c2nc(-c3csc4ccccc34)cs2)cc1 (configuration not stated),x,x,-2,x,4,x
CCOC(=O)C(CC)/C(C)=N\NC(=O)c1ccccc1O (configuration not stated),10,-3,0,3,-9,110*
O=C(COC(=O)c1cccc(NS(=O)(=O)c2ccc(F)c(F)c2)c1)NC(=O)NC1CCCCC1,-62,-2,32*,-2,7,3
COC(=O)c1ccccc1NC(=O)C(C)Oc1ccccc1 (configuration not stated),-3,1,0,0,20,2
CC1CC(C)CN(S(=O)(=O)c2ccc(C(=O)NNC(=O)c3ccccc3F)cc2)C1 (configuration not stated),0,-1,-3,0,2,0
Cc1cc(=O)oc2cc(OC(C)C(=O)NCCCn3ccnc3)ccc12 (configuration not stated),-3,0,1,-2,1,95*
Cc1cccc(S(=O)(=O)NC(=O)C2(C)CCN2C(=O)Cc2ccc(Cl)cc2Cl)c1 (configuration not stated),x,x,-4,x,4,x
O=C(O)CSc1cc(NS(=O)(=O)c2cccc([N+](=O)[O-])c2)c2ccccc2c1O,x,x,4,x,-11,96*
COc1cc(-c2cc[n+](C)cc2)ccc1O,0,1,-2,-14,4,67*
COCCCN1C(=O)C(CC(=O)NCCCCc2ccccc2)CC(C(=O)N(C(C)C)C(C)C)=C1C (configuration not stated),x,x,-1,x,x,x
Cc1ccc(-c2csc(NC(=O)c3cccc(C)c3)c2C(=O)O)cc1,-5,4,1,-2,-9,60*
CC(C)(C)c1ccc(OCc2ccc(C(=O)Nc3cccnc3)o2)cc1,-22,0,-3,5,40,37*
CCN1C(=O)c2cccc3c(S(=O)(=O)N(C(C)=O)c4ccc(OC(C)=O)cc4)ccc1c23,-7,3,-5,-4,22,-1
O=C(NCc1cccc(C(F)(F)F)c1)c1c[nH]c(=O)s1,x,x,-2,x,-5,x
O=C(O)c1cccc(-c2ccc(/C=N/Nc3ccc([N+](=O)[O-])cc3)o2)c1,6,1,23*,53,-7,-1
CCCNC(=O)C1(C)CCCN(Cc2ccccc2N(C)C)C1 (configuration not stated),x,x,0,x,-7,x
O=C(NC1CCCC1)c1ccc(Cn2c(=O)[nH]c3ccsc3c2=O)cc1,-1,-4,-1,-5,11,51*
O=c1c2c(-c3ccc(Cl)cc3)csc2ncn1/N=C/c1cccc([N+](=O)[O-])c1O,10,-4,-6,1,-18,280*
CCCCCC[N+](C)(C)CCSSCC[N+](C)(C)CCCCCC,4,-1,0,-10,8,0
CCCCN(C(C)=O)c1c(CC)nc2ccc(C(=O)NCCc3ccccn3)cn12,x,x,-4,x,-10,x
O=C(NCCO)c1ccc(Cl)c(Cl)c1,3,-1,1,-9,-7,3
Cc1ccc2cc(CN(Cc3cccs3)Cc3nnnn3CC3CCCO3)c(=O)[nH]c2c1 (configuration not stated),5,0,-9,3,19,0
O=C(CSc1ccc(-c2ccccn2)nn1)NC1CCCCC1,-2,2,-2,-1,-6,320*
O=C(c1ccccc1)N1CCN(C(=O)c2ccccc2)c2ccccc21,x,x,-1,x,1,0
SMILES,Rv3671c protease,UGM FP inh,FadD28 binding,Mtb betalactam,Yp Topo-I inh,PfHsp40 rescue
COC(=O)c1[nH]c2ccc(Cl)cc2c1NC(=O)c1ccccc1[N+](=O)[O-],-6,-1,-3,0,-4,1
O=C(Nc1ccccc1)c1ccccc1NS(=O)(=O)c1ccc(Cl)s1,-7,-1,-1,4,-4,1
N/C(=N\OC(=O)CCCOc1ccc(Cl)cc1Cl)c1ccncc1,2,-1,-4,4,16,170*
CN(C)c1ccc(-c2ccnc3c2CC(C)(C(=O)Nc2cccc(Oc4ccccc4)c2)O3)cc1 (configuration not stated),x,x,-3,x,15,x
COc1cccc(NCc2cc(=O)oc3cc(-c4ccccc4)c(O)cc23)c1,-9,-3,24*,6,-10,0
COc1ccc2nc(NC(=S)N(C)C)sc2c1,0,-3,-1,97,-9,99*
Clc1ccc2nc(C(Cl)(Cl)Cl)[nH]c2c1,x,x,-3,x,-9,x
CN(C)c1ncnc2c1ncn2[C@H]1CN(Cc2ccco2)C[C@@H](CO)O1,x,x,-2,x,5,x
CCOc1cccc(/C=C/c2ccc3cccc(O)c3n2)c1O,7,1,-1,99,2,2
O=C(N/N=C/c1c(F)cccc1Cl)C1CC1,0,2,1,5,-1,1
CCCCNc1c(-c2cccc(-c3ccc(OC)cc3)c2)nc2ccc(C)cn12,0,1,-3,98,-1,232*
CCCNC(=O)c1ccc2c(=O)c(O)c(-c3cccc(Br)c3)[nH]c2c1,1,-1,-3,-16,-7,182*
Cc1ccc(NC(=O)NNC(=O)c2cc3ccccc3cc2O)cc1,26,-5,-3,-17,10,70*
COc1cc2c(cc1OC)/C(=C/C(=O)c1ccccc1)NCC2,-8,1,1,6,6,41*
Cc1ccc(S(=O)(=O)Oc2ccccc2/C=N/Nc2ccc(C(=O)O)cc2)cc1,5,1,9.1*,16,3,4
COc1cc(OC)cc(-c2oc(=O)c3cc(OC)c(OC)cc3c2C(F)(F)F)c1,-4,1,-1,2,2,-1
Cc1ccc(-n2c(C)cc(/C=N/Nc3ccc([N+](=O)[O-])cn3)c2C)cc1,9,-1,-2,7,-18,1
CC1=CCC[C@@H]2[C@@](C)(CC/C(C)=C/C(=O)O)[C@H](C)CC[C@@]12C,1,2,-6,-1,21,58*
CCC1CCCCN1CCCNC(=O)c1cn(C)c2ccc(S(=O)(=O)N(C)C3CCCCC3)cc2c1=O (configuration not stated),-2,1,1,5,19,38*
COc1ccc(O)c(/C=N/NC(=O)c2ccc(CSc3nc(C)cc(C)n3)cc2)c1,16,1,1,12,6,52*
CC(=NNc1nc2ccccc2s1)c1ccncn1,x,x,3,x,-6,150*
